# Results from PMC7862700, “An all-to-all approach to the identification of sequence-specific readers for epigenetic DNA modifications on cytosine”.
# Tests used:
# Assay in all cases: DAPPL (digital affinity profiling via proximity ligation, sequencing); 10 mM Tris-HCl pH 7.5, 50 mM NaCl, 1 mM DTT, 4% glycerol, room temperature, 30 min; GST-TFs on glutathione beads, 16-mer random dsDNA library, 0.1% formaldehyde crosslink after washing; high values mean tight binding
# Settings in all cases: protein: recombinant; tags: N-terminal GST; dsDNA, one strand shown
# GABPA = biological target: T1, GABPA (Homo sapiens, UniProt Q06546 1-454)
# T1 sequence: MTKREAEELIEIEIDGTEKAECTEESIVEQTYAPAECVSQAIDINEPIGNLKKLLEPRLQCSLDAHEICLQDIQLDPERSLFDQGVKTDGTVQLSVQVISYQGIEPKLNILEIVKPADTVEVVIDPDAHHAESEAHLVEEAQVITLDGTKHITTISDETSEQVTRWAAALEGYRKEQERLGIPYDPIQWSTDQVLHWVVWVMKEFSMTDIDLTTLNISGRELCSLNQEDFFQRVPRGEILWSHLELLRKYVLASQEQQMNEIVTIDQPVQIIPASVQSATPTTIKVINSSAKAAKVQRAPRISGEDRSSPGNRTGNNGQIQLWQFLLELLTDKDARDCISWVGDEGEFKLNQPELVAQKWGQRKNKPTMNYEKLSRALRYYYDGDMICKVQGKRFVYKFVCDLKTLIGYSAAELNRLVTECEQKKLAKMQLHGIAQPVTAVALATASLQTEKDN
# Outline: (§1)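 Pools were built from human transcription factors expressed in yeast as GST fusions, captured on glutathione beads and DNA-barcoded, along with a tag-only sample. Incubation with 200 nmole of a 16-mer random double-stranded DNA library lasted 30 min at room temperature in Tris/NaCl/DTT/glycerol buffer, and was followed by washing, 0.1% formaldehyde crosslinking, proximity ligation, PCR amplification and Illumina NextSeq500 sequencing. Binding signal is the quotient of each hexamer's read frequency for a factor and its frequency for the tag-only sample.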
# ELF1 = ELF1 (Homo sapiens, UniProt P32519 1-619)
# Chain of ELF1 (P32519 whole entry): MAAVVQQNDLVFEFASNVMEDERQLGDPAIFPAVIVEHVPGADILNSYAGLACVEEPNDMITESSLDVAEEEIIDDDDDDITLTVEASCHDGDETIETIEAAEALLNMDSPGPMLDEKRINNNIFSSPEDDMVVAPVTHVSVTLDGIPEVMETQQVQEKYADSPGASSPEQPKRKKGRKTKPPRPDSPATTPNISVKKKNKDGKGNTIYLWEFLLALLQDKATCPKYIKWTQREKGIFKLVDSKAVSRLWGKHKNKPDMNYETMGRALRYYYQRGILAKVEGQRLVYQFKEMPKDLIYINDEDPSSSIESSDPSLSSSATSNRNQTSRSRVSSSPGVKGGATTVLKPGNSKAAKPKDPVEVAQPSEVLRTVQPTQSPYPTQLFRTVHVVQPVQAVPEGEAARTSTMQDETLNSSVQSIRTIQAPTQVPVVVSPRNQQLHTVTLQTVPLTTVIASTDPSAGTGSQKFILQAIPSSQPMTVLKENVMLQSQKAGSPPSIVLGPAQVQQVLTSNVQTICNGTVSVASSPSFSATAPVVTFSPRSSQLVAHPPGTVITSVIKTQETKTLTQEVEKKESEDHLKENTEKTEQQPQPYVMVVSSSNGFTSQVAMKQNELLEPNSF
# Outline: as §1
# EHF = biological target: T2, EHF (Homo sapiens, UniProt Q9NZC4 1-300)
# T2 sequence: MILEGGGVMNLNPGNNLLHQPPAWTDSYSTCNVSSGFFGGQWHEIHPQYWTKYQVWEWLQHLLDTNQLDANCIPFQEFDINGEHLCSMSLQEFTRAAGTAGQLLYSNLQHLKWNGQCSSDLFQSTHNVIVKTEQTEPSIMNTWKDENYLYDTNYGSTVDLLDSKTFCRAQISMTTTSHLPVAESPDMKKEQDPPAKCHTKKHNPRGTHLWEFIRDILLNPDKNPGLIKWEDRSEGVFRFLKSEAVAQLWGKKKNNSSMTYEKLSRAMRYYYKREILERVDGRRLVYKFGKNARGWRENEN
# Outline: as §1
# SPI1 = SPI1 (Homo sapiens, UniProt P17947 1-270)
# Outline: as §1
# SPIB = SPIB (Homo sapiens, UniProt Q01892 1-262)
# Chain of SPIB (Q01892 whole entry): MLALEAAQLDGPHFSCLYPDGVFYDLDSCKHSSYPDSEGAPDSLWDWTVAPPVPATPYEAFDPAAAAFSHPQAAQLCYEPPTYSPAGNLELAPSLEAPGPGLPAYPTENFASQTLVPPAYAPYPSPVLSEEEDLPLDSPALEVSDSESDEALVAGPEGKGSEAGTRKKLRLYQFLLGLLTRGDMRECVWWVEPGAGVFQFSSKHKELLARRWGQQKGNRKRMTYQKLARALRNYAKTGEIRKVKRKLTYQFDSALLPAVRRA
# Outline: as §1
# FEV = biological target: T3, FEV (Homo sapiens, UniProt Q99581 1-238)
# T3 sequence: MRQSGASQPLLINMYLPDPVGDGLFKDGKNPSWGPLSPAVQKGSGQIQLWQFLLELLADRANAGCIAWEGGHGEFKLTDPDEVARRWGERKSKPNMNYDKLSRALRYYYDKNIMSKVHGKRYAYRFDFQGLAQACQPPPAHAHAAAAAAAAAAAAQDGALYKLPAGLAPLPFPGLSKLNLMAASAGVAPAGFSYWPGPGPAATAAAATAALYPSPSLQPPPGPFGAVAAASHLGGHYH
# Outline: as §1
# ETV5 = ETV5 (Homo sapiens, UniProt P41161 1-510)
# Chain of ETV5 (P41161 whole entry): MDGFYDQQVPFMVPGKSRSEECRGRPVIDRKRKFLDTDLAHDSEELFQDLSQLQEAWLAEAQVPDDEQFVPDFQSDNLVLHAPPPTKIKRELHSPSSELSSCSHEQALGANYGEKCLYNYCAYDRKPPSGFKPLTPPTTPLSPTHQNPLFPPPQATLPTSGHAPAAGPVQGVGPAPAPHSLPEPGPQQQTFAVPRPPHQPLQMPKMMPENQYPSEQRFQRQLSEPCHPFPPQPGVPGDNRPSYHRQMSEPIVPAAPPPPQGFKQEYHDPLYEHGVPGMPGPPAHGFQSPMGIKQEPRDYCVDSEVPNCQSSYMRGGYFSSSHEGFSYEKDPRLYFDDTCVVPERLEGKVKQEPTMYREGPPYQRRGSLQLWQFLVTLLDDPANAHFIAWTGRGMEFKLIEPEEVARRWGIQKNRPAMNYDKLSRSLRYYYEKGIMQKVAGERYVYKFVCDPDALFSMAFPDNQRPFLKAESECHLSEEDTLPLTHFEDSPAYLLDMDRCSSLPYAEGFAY
# Outline: as §1
# ELF4 = ELF4 (Homo sapiens, UniProt Q99607 1-663)
# Chain of ELF4 (Q99607 whole entry): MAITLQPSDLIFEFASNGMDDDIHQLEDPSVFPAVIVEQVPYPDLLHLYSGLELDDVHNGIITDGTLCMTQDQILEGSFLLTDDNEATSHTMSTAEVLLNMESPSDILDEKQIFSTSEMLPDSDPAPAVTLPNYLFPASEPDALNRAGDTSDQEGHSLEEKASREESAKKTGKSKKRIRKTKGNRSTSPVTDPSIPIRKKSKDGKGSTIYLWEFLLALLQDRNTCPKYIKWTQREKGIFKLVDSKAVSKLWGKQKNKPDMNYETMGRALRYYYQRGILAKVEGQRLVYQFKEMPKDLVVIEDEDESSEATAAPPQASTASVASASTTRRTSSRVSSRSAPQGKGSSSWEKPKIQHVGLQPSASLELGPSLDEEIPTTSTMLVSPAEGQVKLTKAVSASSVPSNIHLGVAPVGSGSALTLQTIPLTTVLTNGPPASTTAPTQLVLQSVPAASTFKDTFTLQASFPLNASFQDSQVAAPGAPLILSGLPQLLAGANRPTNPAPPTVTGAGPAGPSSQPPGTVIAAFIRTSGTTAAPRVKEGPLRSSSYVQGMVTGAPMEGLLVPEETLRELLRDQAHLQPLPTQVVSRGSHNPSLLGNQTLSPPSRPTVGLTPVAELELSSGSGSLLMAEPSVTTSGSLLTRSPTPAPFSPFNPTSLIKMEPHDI
# Outline: as §1
# ELK4 = biological target: T4, ELK4 (Homo sapiens, UniProt P28324-2 1-405)
# T4 sequence: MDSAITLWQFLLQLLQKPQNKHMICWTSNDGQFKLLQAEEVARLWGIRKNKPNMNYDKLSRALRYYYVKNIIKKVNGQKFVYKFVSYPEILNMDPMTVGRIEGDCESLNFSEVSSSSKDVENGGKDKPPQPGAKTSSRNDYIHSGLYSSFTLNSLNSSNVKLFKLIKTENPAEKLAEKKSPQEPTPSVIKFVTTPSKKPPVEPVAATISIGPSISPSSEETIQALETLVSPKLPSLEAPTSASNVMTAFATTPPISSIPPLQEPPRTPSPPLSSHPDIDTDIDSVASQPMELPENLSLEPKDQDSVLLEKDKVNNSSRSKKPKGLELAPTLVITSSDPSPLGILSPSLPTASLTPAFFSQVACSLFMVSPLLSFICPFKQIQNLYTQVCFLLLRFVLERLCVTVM
# Outline: as §1
# ETV1 = ETV1 (Homo sapiens, UniProt P50549 1-477)
# Chain of ETV1 (P50549 whole entry): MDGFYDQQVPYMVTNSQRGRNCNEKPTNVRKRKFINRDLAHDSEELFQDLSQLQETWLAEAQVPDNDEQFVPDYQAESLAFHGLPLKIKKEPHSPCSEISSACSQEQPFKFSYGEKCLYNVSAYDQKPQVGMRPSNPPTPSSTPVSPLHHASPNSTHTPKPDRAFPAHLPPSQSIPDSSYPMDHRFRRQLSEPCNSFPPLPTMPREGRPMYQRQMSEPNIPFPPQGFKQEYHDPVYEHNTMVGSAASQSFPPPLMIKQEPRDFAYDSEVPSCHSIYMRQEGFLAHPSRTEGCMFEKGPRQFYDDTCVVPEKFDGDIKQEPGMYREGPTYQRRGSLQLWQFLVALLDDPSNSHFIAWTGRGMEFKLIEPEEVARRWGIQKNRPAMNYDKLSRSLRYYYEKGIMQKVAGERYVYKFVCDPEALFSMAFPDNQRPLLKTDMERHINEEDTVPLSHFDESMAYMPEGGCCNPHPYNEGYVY
# Outline: as §1
# ERF = biological target: T5, ERF (Homo sapiens, UniProt P50548 1-548)
# T5 sequence: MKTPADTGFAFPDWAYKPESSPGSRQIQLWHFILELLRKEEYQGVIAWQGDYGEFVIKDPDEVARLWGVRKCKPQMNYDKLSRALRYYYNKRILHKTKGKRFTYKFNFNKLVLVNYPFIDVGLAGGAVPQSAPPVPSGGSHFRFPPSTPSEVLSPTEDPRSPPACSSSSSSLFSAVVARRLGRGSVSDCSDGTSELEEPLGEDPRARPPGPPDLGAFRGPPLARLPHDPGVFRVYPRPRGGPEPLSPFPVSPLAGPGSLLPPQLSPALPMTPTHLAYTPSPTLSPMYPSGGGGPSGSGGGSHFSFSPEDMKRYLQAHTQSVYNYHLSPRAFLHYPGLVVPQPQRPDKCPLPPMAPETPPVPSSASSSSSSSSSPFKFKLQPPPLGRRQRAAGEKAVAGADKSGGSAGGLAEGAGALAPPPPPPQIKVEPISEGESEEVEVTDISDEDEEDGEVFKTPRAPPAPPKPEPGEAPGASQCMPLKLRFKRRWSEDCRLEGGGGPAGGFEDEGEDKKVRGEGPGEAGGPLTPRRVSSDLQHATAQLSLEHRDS
# Outline: as §1
# ETS2 = biological target: T6, ETS2 (Homo sapiens, UniProt P15036 1-469)
# T6 sequence: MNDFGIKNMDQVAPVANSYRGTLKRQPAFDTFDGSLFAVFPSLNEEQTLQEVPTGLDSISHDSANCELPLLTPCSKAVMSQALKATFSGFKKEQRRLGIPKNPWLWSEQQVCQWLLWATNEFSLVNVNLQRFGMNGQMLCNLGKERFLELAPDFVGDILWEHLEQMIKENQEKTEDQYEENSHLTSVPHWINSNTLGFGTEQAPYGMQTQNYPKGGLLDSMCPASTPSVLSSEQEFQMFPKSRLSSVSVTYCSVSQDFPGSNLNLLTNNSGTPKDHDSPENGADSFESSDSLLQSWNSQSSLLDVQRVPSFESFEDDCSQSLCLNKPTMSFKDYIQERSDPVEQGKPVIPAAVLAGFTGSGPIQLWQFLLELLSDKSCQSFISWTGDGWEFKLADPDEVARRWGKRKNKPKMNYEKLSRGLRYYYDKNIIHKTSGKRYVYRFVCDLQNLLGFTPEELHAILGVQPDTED
# Outline: as §1
# SPDEF = biological target: T7, SPDEF (Homo sapiens, UniProt O95238 1-335)
# T7 sequence: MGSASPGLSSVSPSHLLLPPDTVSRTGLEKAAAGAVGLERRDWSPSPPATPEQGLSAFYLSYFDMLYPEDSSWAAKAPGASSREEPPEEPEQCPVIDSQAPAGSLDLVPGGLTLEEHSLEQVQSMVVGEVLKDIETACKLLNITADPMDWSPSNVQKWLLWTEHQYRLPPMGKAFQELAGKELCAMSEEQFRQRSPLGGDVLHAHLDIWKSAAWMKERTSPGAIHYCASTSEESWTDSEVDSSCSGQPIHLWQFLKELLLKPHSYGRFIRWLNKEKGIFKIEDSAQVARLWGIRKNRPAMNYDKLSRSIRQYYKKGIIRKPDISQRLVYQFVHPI
# Outline: as §1
# ETV7 = biological target: T8, ETV7 (Homo sapiens, UniProt Q9Y603 1-341)
# T8 sequence: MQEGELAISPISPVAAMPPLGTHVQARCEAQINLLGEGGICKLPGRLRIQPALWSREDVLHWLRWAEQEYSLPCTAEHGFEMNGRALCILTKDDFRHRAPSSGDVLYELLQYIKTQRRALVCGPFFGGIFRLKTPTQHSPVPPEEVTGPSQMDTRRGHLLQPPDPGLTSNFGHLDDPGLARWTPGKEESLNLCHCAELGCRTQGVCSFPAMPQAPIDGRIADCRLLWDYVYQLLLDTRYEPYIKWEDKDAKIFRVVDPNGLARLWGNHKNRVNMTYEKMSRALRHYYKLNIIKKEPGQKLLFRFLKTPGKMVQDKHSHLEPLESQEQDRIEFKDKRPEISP
# Outline: as §1
# ETV3 = biological target: T9, ETV3 (Homo sapiens, UniProt P41162-2 1-143)
# T9 sequence: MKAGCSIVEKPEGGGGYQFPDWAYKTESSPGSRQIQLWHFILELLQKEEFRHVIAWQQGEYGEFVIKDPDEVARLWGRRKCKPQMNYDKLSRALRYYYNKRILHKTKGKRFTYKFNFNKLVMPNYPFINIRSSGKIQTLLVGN
# Outline: as §1
# ETV6 = ETV6 (Homo sapiens, UniProt P41212 1-452)
# Chain of ETV6 (P41212 whole entry): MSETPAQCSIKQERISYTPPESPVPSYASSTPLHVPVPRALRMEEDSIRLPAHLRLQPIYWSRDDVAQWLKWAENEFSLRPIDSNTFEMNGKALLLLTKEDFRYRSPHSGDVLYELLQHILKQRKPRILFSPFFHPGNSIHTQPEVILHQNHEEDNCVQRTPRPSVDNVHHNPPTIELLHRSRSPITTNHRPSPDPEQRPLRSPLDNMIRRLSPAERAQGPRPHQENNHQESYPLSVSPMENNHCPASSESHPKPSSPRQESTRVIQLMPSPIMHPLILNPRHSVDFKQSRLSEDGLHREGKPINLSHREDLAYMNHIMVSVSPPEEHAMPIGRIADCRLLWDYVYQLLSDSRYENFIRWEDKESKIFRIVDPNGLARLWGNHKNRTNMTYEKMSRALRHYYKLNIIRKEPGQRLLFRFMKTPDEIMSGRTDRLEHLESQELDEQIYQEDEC
# Outline: as §1
sequence,measurement,setting,value
GTAACC,binding signal,GABPA,"1.01 fold enrichment (6-mer frequency, TF over GST control)"
same,binding signal,ELF1,"1.05 fold enrichment (6-mer frequency, TF over GST control)"
same,binding signal,EHF,"1.11 fold enrichment (6-mer frequency, TF over GST control)"
same,binding signal,SPI1,"1.01 fold enrichment (6-mer frequency, TF over GST control)"
same,binding signal,SPIB,"1.1 fold enrichment (6-mer frequency, TF over GST control)"
same,binding signal,FEV,"1.04 fold enrichment (6-mer frequency, TF over GST control)"
same,binding signal,ETV5,"1.05 fold enrichment (6-mer frequency, TF over GST control)"
same,binding signal,ELF4,"1.05 fold enrichment (6-mer frequency, TF over GST control)"
same,binding signal,ELK4,"1.02 fold enrichment (6-mer frequency, TF over GST control)"
same,binding signal,ETV1,"1.09 fold enrichment (6-mer frequency, TF over GST control)"
same,binding signal,ERF,"1.11 fold enrichment (6-mer frequency, TF over GST control)"
same,binding signal,ETS2,"1.1 fold enrichment (6-mer frequency, TF over GST control)"
same,binding signal,SPDEF,"1.03 fold enrichment (6-mer frequency, TF over GST control)"
same,binding signal,ETV7,"1.07 fold enrichment (6-mer frequency, TF over GST control)"
same,binding signal,ETV3,"1.13 fold enrichment (6-mer frequency, TF over GST control)"
same,binding signal,ETV6,"1.07 fold enrichment (6-mer frequency, TF over GST control)"
